Reference: PubChem BioAssay AID1159580 (chemical genetic matrix, 2015)
Values joined by “and” are separate entries in the source; they are usually repeats but may differ in a detail not shown here. Equal values may be shown once. Screen size: about 5,500 compounds; about 2,000 (36%) were called active. Roughly 18% stayed inconclusive and do not appear here. No stated cut-off is given here; in the data, active means normalized growth mostly below about 0.91 (no sharp cut-off); inconclusive means no clear call, values can overlap the other calls; inactive means mostly above about 0.92. This is one part of the list.

Test: chemical genetic growth profiling, strain panel (AID 1159580);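 further: tested at 20 µM; growth read once vehicle control cultures reached saturation at 30 °C; 1 = growth at the plate median or of vehicle wells; lower values mean less growth of the strain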
Settings: S. cerevisiae deletion strains, growth OD

Measured: normalized growth

CC1(C)O[C@H]2[C@H](O)C[C@](O)(C(N)=O)C[C@H]2O1
inactive: locus YAL013W, strain DEP1, active compounds read low 1.01 | locus YAL021C, strain ccr4, active compounds read low 0.996 | locus YAL026C, strain drs2, active compounds read low 1.04 | locus YAL030W, strain snc1, active compounds read low 1.01 | locus YBL061C, strain skt5, active compounds read low 1.01 | locus YBR009C, strain hhf1, active compounds read low 1.02 | locus YBR021W, strain FUR4, active compounds read low 1.02 | locus YBR023C, strain chs3, active compounds read low 1.02 | locus YBR171W, strain sec66, active compounds read low 1.03 | locus YBR229C, strain ROT2, active compounds read low 1.03 | locus YBR231C, strain swc5, active compounds read low 1.01 | locus YBR279W, strain paf1, active compounds read low 1.01 | locus YCL011C, strain gbp2, active compounds read low 1.01 | locus YCL016C, strain dcc1, active compounds read low 1.01 | locus YCL029C, strain bik1, active compounds read low 1.04 | locus YCL061C, strain MRC1, active compounds read low 1.01 | locus YCL069W, strain vba3, active compounds read low 1.02 | locus YCR088W, strain abp1, active compounds read low 1.01 | locus YDL005C, strain med2, active compounds read low 1.01 | locus YDL035C, strain GPR1, active compounds read low 1.05 | locus YDL040C, strain nat1, active compounds read low 1.01 | locus YDL074C, strain BRE1, active compounds read low 1.12 | locus YDL101C, strain DUN1, active compounds read low 1.03 | locus YDL185W, strain tfp1, active compounds read low 1.02 | locus YDL192W, strain arf1, active compounds read low 1.05 | locus YDR001C, strain nth1, active compounds read low 1.01 | locus YDR069C, strain doa4, active compounds read low 1.01 | locus YDR101C, strain arx1, active compounds read low 1.01 | locus YDR137W, strain rgp1, active compounds read low 1.04 | locus YDR159W, strain sac3, active compounds read low 1.06 | locus YDR162C, strain NBP2, active compounds read low 1.04 | locus YDR195W, strain ref2 1.01 | locus YDR297W, strain sur2, active compounds read low 1.01 | locus YDR318W, strain mcm21, active compounds read low 1.04 | locus YDR334W, strain swr1, active compounds read low 1.03 | locus YDR335W, strain msn5, active compounds read low 1.02 | locus YDR388W, active compounds read low 1.01 | locus YDR392W, strain spt3, active compounds read low 0.959 | locus YDR502C, strain sam2, active compounds read low 1.03 | locus YEL003W, strain gim4, active compounds read low 1.02 | locus YEL037C, strain rad23, active compounds read low 1.02 | locus YEL061C, strain CIN8 (second series), active compounds read low 1.02 | locus YER015W, strain faa2, active compounds read low 1.02 | locus YER016W, strain bim1, active compounds read low 1.01 | locus YER110C, active compounds read low 1.03 | locus YER111C, strain swi4, active compounds read low 0.996 | locus YER155C, strain BEM2 (second series), active compounds read low 1.03 | locus YER155C, strain BEM2, active compounds read low 0.997 | locus YER167W, strain BCK2, active compounds read low 1.02 | locus YFR010W, strain ubp6, active compounds read low 1.04 | locus YGL078C, strain dbp3, active compounds read low 1.04 | locus YGL086W, strain mad1, active compounds read low 1.01 | locus YGL167C, strain pmr1, active compounds read low 1.02 | locus YGL173C, strain kem1, active compounds read low 1.03 | locus YGL227W, strain vid30, active compounds read low 1.01 | locus YGL240W, strain doc1, active compounds read low 1.01 | locus YGL248W, strain PDE1, active compounds read low 1.05 | locus YGL253W, strain hxk2, active compounds read low 1.03 | locus YGR078C, strain PAC10, active compounds read low 1.04 | locus YGR135W, strain pre9, active compounds read low 1.05 | locus YGR252W, strain gcn5, active compounds read low 1.09 | locus YHR013C, strain ard1, active compounds read low 1.02 | locus YHR027C, strain rpn1, active compounds read low 1.03 | locus YHR030C, strain SLT2, active compounds read low 1.01 | locus YHR079C, strain IRE1 (second series), active compounds read low 1.03 | locus YHR079C, strain IRE1, active compounds read low 0.99 | locus YHR094C, strain hxt1, active compounds read low 1.02 | locus YHR129C, strain ARP1, active compounds read low 1.04 | locus YHR142W, strain chs7, active compounds read low 1.03 | locus YHR200W, strain rpn10, active compounds read low 1.05 | locus YIL066C, strain RNR3, active compounds read low 1.03 | locus YIL073C, strain SPO22, active compounds read low 1.16 | locus YIL125W, strain kgd1, active compounds read low 1.01 | locus YIR030C, strain dcg1, active compounds read low 1.03 | locus YJL092W, strain hpr5, active compounds read low 1.01 | locus YJL095W, strain BCK1 (second series), active compounds read low 1.02 | locus YJL095W, strain BCK1, active compounds read low 1.1 and 1.02 | locus YJL115W, strain asf1, active compounds read low 1.01 | locus YJL129C, strain trk1, active compounds read low 1.01 | locus YJL134W, strain LCB3, active compounds read low 1.01 | locus YJL154C, strain vps35, active compounds read low 1.02 | locus YJL164C, strain tpk1, active compounds read low 1.02 | locus YJL166W, strain qcr8, active compounds read low 1.02 | locus YJL168C, strain set2, active compounds read low 1.02 | locus YJL187C, strain SWE1 (second series), active compounds read low 1.05 | locus YJL187C, strain SWE1, active compounds read low 1.01 | locus YJR043C, strain POL32, active compounds read low 1.05 | locus YJR066W, strain TOR1, active compounds read low 0.951
